Experimental data taken from PubChem BioAssay (NCATS).
Records with an inconclusive call do not appear. Activity calls are given as the source filed them. Calls come from the whole dose curve; as a rule, active = well fitted inhibition curve with a large enough effect; inconclusive = small, poorly fitted or top-dose-only effect; inactive = flat fitted curve, though single readings scatter.

Columns and labels:
Test in all cases: qHTS profiling for inhibitors of Plasmodium falciparum proliferation (AID 504749); note: nearly all actives have a fitted effect of over 60% in size
Conditions in all cases: P. falciparum in erythrocytes, SYBR Green DNA, 72 h; series mostly up to 28.7 µM
ATS189 = tested on: ATS189
How it was run: (§1)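 Infected RBCs, 0.3% parasitemia/2.5% Hct final; cpd 72 h, 37 C, 5% CO2; lysis buffer with saponin/triton/SYBR Green I, o/n RT dark; FI 485/535; norm. to artemisinin (0.29 uM) and DMSO.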

CP185 = tested on: CP185
How it was run: as §1

CP191 = tested on: CP191
How it was run: as §1

CP192 = tested on: CP192
How it was run: as §1

CP194 = tested on: CP194
How it was run: as §1

CP201 = tested on: CP201
How it was run: as §1

CP237 = tested on: CP237
How it was run: as §1

CP238 = tested on: CP238
How it was run: as §1

CP247 = tested on: CP247
How it was run: as §1

CP262 = tested on: CP262
How it was run: as §1

CP265 = tested on: CP265
How it was run: as §1

CP266 = tested on: CP266
How it was run: as §1

CP268 = tested on: CP268
How it was run: as §1

CP305 = tested on: CP305
How it was run: as §1

DIV30 = tested on: DIV30
How it was run: as §1

HB3 = tested on: HB3
How it was run: as §1

P94_40 = tested on: P94_40
How it was run: as §1

PC49 = tested on: PC49
How it was run: as §1

TAB109 = tested on: TAB109
How it was run: as §1

TAB113 = tested on: TAB113
How it was run: as §1

Measured: Potency

CC1(C)[C@@H]2CC[C@]1(C)[C@@H](OC(=O)CSC#N)C2
inactive: all assays above

COc1cccc2c1C(=O)c1c(O)c3c(c(O)c1C2=O)C[C@](O)(C(=O)CO)C[C@@H]3O[C@H]1C[C@H](N)[C@@H](O)[C@H](C)O1
inactive: all assays above

CC(C)(C)NC[C@@H](O)c1ccc(O)c(CO)n1
inactive: all assays above
